Source: the supplement of paper PMC7724964

T1: LBR 1-67 LBR_tudor (domain begin residue: 1, domain end residue: 67), Q14739
T1 chain: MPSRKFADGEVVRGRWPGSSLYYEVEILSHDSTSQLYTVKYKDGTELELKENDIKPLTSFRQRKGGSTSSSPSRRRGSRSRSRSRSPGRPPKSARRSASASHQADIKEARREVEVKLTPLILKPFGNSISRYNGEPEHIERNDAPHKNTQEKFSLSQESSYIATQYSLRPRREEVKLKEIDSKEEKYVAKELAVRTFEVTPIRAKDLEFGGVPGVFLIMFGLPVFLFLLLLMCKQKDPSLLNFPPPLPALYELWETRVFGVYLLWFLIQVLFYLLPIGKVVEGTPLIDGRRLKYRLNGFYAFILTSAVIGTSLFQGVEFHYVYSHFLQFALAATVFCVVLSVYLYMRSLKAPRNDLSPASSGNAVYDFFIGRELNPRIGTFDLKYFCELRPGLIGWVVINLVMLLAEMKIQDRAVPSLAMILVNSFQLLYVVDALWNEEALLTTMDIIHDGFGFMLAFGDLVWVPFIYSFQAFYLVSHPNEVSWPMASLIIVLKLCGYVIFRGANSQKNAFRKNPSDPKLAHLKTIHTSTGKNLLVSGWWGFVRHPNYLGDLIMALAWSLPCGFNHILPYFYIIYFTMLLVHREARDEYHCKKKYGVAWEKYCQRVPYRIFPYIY

T2: IRS1 157-267 IRS (domain begin residue: 157, domain end residue: 267), P35568
T2 chain: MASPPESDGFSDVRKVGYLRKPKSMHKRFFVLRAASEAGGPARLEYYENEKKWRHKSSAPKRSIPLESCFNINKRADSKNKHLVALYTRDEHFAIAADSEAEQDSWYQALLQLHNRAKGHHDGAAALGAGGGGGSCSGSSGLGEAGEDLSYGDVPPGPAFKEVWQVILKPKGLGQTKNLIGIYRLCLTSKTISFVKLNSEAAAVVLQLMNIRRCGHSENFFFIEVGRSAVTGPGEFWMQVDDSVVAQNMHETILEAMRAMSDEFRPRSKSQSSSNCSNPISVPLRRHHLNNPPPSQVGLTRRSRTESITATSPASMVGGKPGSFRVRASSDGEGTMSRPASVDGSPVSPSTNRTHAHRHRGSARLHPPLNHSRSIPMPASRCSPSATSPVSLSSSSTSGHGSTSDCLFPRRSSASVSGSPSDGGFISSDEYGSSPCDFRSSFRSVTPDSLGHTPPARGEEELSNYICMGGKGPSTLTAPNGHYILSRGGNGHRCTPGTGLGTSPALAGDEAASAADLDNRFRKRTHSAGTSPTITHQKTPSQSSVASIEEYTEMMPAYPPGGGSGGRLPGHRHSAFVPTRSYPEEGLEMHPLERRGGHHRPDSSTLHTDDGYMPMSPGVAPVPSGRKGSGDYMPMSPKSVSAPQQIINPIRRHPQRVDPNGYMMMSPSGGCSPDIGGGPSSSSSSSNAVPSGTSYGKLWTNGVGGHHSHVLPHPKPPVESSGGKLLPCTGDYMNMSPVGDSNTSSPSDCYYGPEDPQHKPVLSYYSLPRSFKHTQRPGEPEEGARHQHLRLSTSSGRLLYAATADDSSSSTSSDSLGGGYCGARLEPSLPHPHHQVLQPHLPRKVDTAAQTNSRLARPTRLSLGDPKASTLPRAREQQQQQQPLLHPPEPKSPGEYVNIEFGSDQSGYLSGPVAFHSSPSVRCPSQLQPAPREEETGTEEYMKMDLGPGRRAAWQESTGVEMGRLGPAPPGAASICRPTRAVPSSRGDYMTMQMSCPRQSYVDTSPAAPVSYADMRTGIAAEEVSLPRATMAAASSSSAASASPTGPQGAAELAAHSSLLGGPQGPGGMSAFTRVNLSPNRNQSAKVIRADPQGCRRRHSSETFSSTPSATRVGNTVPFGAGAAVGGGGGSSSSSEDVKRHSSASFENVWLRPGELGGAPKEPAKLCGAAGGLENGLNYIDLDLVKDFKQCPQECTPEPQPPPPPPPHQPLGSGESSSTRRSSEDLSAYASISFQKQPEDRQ

T3: KAT8 2-458 Tudor-knot+MOZ_SAS (domain begin residue: 2, domain end residue: 458), Q9H7Z6
T3 chain: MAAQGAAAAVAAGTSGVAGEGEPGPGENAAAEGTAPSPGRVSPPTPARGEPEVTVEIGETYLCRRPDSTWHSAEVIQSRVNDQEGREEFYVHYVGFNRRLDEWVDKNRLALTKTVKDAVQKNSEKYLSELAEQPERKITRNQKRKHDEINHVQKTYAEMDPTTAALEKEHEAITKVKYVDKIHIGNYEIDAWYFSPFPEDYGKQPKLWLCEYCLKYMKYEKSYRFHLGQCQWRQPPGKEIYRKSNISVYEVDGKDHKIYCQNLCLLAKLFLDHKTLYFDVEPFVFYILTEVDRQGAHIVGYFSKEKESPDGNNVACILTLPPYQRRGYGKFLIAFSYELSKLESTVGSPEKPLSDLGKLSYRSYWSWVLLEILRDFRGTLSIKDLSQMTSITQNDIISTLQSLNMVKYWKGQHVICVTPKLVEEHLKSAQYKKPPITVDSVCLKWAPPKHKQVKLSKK

T4: TDRD1 261-449 TUDOR (domain begin residue: 261, domain end residue: 449), Q9BXT4
T4 chain: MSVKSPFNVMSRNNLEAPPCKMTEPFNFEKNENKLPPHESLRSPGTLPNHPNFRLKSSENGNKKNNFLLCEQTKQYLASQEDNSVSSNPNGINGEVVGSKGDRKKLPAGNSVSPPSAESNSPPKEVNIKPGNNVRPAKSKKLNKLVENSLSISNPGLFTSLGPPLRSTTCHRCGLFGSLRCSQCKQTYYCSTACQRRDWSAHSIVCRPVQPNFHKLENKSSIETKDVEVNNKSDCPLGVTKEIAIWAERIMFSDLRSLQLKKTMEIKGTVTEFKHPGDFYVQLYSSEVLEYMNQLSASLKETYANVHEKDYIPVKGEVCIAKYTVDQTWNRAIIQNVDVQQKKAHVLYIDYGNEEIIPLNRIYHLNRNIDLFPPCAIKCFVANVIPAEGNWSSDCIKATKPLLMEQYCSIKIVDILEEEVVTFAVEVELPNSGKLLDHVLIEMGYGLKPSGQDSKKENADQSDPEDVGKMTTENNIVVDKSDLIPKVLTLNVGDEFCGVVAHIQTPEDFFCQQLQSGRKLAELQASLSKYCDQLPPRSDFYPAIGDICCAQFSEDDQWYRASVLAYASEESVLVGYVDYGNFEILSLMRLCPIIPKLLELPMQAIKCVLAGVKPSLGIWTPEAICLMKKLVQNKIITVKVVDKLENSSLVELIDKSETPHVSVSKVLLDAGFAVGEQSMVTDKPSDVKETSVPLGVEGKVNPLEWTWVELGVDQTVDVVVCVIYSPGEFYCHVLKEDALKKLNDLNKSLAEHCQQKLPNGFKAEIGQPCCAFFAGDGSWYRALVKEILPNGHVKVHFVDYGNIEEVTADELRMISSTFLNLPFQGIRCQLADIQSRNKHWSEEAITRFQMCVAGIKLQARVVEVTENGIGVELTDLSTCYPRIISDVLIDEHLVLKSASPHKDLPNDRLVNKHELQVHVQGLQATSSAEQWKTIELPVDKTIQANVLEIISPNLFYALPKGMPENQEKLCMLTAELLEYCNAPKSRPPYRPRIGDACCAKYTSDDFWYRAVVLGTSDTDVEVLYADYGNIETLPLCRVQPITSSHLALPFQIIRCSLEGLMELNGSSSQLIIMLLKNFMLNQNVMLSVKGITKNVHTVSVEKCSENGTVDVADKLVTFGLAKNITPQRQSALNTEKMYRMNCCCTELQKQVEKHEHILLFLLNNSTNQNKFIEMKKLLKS


The binders below were run against KPNB1 1-876 IBN_N+Arm (domain begin residue: 1, domain end residue: 876), Q14974 (assay: phage ELISA signal ratio (GST-PRM binding over GST background); higher = stronger binding of peptide-phage to the PRM).
In short: (§1)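 Human peptide recognition domains were expressed in 96-well plates as fusions to the C-terminus of glutathione S-transferase (GST) and selected against an M13 phage library displaying randomized hexadecapeptides, cysteine-free and glycine-flanked, on the gene-8 major coat protein. Five selection rounds were run, and approximately 48 individual clones from rounds 4 and 5 were tested by phage ELISA. Each value is the ELISA signal on the GST-domain fusion divided by the signal on GST alone. Positive clones were sequenced.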

Chain of KPNB1 1-876 IBN_N+Arm (domain begin residue: 1, domain end residue: 876), Q14974 (Q14974 whole entry, the tested form may be a part): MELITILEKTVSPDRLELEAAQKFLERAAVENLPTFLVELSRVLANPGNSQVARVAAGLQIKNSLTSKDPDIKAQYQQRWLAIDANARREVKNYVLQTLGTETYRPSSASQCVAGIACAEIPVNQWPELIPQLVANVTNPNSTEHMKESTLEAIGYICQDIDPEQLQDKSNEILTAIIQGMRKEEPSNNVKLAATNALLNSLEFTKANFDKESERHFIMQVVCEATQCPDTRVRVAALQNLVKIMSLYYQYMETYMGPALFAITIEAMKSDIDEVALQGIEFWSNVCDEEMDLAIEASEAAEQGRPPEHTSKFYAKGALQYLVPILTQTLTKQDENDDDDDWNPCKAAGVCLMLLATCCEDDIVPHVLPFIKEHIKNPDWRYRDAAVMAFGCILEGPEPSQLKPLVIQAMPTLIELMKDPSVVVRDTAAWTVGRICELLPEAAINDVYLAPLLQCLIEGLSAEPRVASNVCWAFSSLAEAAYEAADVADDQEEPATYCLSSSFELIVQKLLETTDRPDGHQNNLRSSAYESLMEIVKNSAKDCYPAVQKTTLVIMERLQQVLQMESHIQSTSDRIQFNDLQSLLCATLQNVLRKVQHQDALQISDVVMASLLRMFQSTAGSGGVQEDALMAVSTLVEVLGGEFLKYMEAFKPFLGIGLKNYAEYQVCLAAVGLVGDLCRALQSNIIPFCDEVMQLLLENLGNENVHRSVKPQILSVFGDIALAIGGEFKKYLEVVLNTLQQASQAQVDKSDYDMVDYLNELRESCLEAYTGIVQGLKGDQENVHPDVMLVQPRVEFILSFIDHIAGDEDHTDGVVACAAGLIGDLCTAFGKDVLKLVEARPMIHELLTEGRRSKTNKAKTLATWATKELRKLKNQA

Binder | phage ELISA signal ratio
YDFGPFMGVGAPSFQF | 9.88
PSEWENYMSVGDIFIF | 16.9

Each binder was assayed against HSPA9 438-651 HSP70 (domain begin residue: 438, domain end residue: 651), P38646 in the same assay as above.
In short: as §1

Chain of HSPA9 438-651 HSP70 (domain begin residue: 438, domain end residue: 651), P38646 (P38646 whole entry): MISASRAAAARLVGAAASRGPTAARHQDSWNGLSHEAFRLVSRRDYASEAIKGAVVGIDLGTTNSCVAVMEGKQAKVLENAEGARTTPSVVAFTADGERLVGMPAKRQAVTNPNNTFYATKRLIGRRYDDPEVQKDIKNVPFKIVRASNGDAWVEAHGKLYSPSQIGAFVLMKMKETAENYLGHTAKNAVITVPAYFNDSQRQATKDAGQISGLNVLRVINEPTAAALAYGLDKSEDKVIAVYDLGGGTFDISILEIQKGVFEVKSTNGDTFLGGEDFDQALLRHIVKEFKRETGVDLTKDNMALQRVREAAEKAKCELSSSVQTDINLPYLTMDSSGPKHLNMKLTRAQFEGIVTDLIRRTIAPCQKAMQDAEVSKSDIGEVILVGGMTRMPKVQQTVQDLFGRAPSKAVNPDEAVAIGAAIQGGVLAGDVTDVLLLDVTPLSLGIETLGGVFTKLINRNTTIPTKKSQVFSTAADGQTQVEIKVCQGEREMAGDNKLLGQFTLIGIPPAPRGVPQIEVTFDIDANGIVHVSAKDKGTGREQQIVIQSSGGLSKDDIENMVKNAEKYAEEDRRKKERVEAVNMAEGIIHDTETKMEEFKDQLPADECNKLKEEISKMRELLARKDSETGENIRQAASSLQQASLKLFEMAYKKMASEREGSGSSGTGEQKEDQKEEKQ

Binder | phage ELISA signal ratio
TFSMHRDEFQMLLNMM | 23.3

Molecular target: T1, LBR 1-67 LBR_tudor (domain begin …
Test: as above
In short: as §1

Binder | phage ELISA signal ratio
PYDNYRVVQIPWLFSD | 3.18

What follows are binders tested against KARS 71-214 tRNA_anti-codon (domain begin residue: 71, domain end residue: 214), Q15046 in the same assay as above.
In short: as §1

Chain of KARS 71-214 tRNA_anti-codon (domain begin residue: 71, domain end residue: 214), Q15046 (Q15046 whole entry, looked up, tested part not stated): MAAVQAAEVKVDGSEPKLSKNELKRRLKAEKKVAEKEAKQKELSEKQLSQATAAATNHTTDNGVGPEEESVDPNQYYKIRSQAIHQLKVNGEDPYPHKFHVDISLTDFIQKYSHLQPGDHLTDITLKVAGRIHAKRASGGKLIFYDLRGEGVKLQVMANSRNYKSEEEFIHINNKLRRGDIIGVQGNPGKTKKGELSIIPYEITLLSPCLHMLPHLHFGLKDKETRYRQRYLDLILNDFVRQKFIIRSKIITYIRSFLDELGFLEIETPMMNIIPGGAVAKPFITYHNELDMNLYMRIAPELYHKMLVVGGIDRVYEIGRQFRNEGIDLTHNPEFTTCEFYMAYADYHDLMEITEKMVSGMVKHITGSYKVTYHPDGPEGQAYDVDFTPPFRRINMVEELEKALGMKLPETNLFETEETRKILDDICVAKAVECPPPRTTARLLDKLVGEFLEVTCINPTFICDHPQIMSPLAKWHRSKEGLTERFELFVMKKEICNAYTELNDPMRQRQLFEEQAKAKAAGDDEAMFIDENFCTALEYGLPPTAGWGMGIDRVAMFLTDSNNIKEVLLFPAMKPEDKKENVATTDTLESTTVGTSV

Binder | phage ELISA signal ratio
DWEWYQYFNAPQPVKG | 25.1
ETWADYFNVPISWIHE | 18.1

What follows are binders tested against KDM6A 1-520 TPR_8 (domain begin residue: 1, domain end residue: 520), O15550 in the same assay as above.
In short: as §1

Chain of KDM6A 1-520 TPR_8 (domain begin residue: 1, domain end residue: 520), O15550 (O15550 whole entry): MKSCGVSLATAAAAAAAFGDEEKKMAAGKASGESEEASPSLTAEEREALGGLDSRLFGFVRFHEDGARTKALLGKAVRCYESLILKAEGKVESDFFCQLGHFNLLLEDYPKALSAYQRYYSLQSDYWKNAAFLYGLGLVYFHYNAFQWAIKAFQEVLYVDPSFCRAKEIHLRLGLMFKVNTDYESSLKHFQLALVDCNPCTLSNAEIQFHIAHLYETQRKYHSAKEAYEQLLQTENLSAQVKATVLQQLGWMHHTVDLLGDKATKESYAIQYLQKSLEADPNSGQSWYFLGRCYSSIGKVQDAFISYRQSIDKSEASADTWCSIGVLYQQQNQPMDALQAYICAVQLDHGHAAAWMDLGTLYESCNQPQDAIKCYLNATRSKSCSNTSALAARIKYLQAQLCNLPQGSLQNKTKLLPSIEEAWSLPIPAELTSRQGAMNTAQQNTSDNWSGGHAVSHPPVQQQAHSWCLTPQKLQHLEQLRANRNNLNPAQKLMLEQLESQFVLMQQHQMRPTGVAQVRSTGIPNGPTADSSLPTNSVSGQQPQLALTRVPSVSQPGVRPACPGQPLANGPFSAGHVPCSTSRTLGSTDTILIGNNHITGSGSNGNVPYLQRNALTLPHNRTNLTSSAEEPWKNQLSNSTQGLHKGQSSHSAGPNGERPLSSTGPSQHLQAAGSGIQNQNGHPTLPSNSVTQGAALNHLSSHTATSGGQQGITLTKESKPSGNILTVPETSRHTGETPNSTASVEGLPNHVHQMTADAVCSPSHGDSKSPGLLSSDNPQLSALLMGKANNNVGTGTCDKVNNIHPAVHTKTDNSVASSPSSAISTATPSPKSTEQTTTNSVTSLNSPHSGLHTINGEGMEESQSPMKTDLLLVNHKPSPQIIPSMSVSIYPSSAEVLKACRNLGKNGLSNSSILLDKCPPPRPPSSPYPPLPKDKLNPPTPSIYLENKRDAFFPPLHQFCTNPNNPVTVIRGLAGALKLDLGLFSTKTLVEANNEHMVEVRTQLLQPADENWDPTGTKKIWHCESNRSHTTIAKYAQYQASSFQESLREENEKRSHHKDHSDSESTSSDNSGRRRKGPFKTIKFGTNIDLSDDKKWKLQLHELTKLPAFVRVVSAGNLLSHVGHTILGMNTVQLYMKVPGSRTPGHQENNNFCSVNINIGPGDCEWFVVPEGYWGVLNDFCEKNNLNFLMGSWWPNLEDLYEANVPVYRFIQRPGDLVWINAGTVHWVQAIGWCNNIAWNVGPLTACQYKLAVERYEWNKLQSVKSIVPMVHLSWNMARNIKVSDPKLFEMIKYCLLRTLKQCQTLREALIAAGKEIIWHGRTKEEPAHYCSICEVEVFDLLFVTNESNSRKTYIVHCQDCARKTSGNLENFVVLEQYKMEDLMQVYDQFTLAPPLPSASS

Binder | phage ELISA signal ratio
VEVDYFNSMYEAMSFM | 4.78
WGWDDIPALQEMKPTN | 7.16
IYLDQWFEEISTYVPA | 8.33
QWLEWISPEIDFTPME | 3.57
HYMEMLYEQLAISQAI | 5.05
WAEELYHSTQWLGVTE | 5.83

Molecular target: T2, IRS1 157-267 IRS (domain begin residue: …
Test: as above
In short: as §1

Binder | phage ELISA signal ratio
SDMNWWEEWDFFLARE | 15

Molecular target: T3, KAT8 2-458 Tudor-knot+MOZ_SAS (domain …
Test: as above
In short: as §1

Binder | phage ELISA signal ratio
YIDHMYDVVMYEEIEW | 3.94

Molecular target: T4, TDRD1 261-449 TUDOR (domain begin …
Test: as above
In short: as §1

Binder | phage ELISA signal ratio
YIDHMYDVVMYEEIEW | 8.98
